PubChem BioAssay (EPA / NIEHS)
Activity calls are given as the source filed them. How the source made its calls: active means hit-call score of the fitted dose curve at least 0.9, where 1 is the maximum; inactive means score below 0.9.

Columns and labels:
[1] = read-out: CFLAR gene, CFLAR (gene 8837); test: LTEA_HepaRG_CFLAR: Life Technologies and Expression Analysis (LTEA) Assay for CFLAR gene using HepaRG (AID 2283455); conditions: mRNA level, 48 h; actives raise or lower the signal
Outline: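 Transcript level by qRT-PCR (normalized to ACTB, GAPDH and POLR2A) after 48 h chemical exposure of HepaRG cells, top concentration 100 uM with half-log steps, 0.5% DMSO vehicle, duplicates; fitted bidirectionally against DMSO baseline.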

[2] = read-out: Forkhead box O1 (FOXO1), FOXO1 (gene 2308); test: LTEA_HepaRG_FOXO1: Life Technologies and Expression Analysis (LTEA) Assay for Forkhead box O1 (FOXO1) using HepaRG (AID 2283456); conditions: mRNA level, 48 h; actives raise or lower the signal
Outline: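 FOXO1 transcript quantified by qRT-PCR after 48 h chemical exposure (top 100 uM, half-log steps, 0.5% DMSO) of HepaRG cells, housekeeping-normalized (ACTB/GAPDH/POLR2A). Changes fitted in both directions relative to vehicle.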

[3] = CEETOX_H295R_TESTO: CeeTox H295R High-throughput Steroidogenesis Assay for Testosterone (TESTO) (AID 2283457); conditions: actives raise or lower the signal;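 on AC50: cells exposed to chemicals for 48 h before medium collection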
Outline: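 Testosterone secreted into the medium over 48 h by H295R cells (maximum passage 10) was quantified by LC-MS/MS after MTBE extraction. Fitted in both directions against DMSO, with concentrations diluted until MTT viability was ≥70%.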

[4] = read-out: growth arrest and DNA damage 45 (GADD45A), GADD45A (gene 1647); test: LTEA_HepaRG_GADD45A: Life Technologies and Expression Analysis (LTEA) Assay for growth arrest and DNA damage 45 (GADD45A) using HepaRG (AID 2283458); conditions: mRNA level, 48 h; actives raise or lower the signal
Outline: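 Transcript induction or loss, quantified by TaqMan qRT-PCR against three housekeeping genes, is the read-out. HepaRG cells received chemicals for 48 h across eight half-log concentrations from 100 uM in 0.5% DMSO; gain and loss fitted relative to DMSO.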

[5] = read-out: Forkhead box O3 (FOXO3), FOXO3 (gene 2309); test: LTEA_HepaRG_FOXO3: Life Technologies and Expression Analysis (LTEA) Assay for Forkhead box O3 (FOXO3) using HepaRG (AID 2283459); conditions: mRNA level, 48 h; actives raise or lower the signal
Outline: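 FOXO3 transcript measured by qRT-PCR (normalized to ACTB, GAPDH, POLR2A) after 48 h exposure of HepaRG cells in serum-free induction medium. Duplicates, eight half-log concentrations up to 100 uM, 0.5% DMSO; gain or loss fitted against DMSO.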

[6] = read-out: ABC Transporter (ABCB1), ABCB1 (gene 5243); test: LTEA_HepaRG_ABCB1: Life Technologies and Expression Analysis (LTEA) Assay for ABC Transporter (ABCB1) using HepaRG (AID 2283460); conditions: mRNA level, 48 h; actives raise or lower the signal
Outline: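 ABCB1 transcript level measured by TaqMan qRT-PCR against three housekeeping genes after 48 h chemical exposure of differentiated HepaRG cells. Top concentration 100 uM, half-log steps, eight points, 0.5% DMSO vehicle; bidirectional fit relative to DMSO.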

[7] = read-out: growth arrest and DNA damage 45 (GADD45B), GADD45B (gene 4616); test: LTEA_HepaRG_GADD45B: Life Technologies and Expression Analysis (LTEA) Assay for growth arrest and DNA damage 45 (GADD45B) using HepaRG (AID 2283461); conditions: mRNA level, 48 h; actives raise or lower the signal
Outline: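 Transcript level quantified by Fluidigm TaqMan qRT-PCR with three housekeeping genes for normalization, analyzed for up- or down-regulation against 0.5% DMSO. HepaRG cultures dosed 48 h at eight half-log concentrations up to 100 uM, duplicates.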

[8] = read-out: ABC Transporter (ABCC3), ABCC3 (gene 8714); test: LTEA_HepaRG_ABCC3: Life Technologies and Expression Analysis (LTEA) Assay for ABC Transporter (ABCC3) using HepaRG (AID 2283462); conditions: mRNA level, 48 h; actives raise or lower the signal
Outline: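 Transcript level by TaqMan qRT-PCR, normalised to three housekeeping genes, fitted in both directions relative to vehicle. Chemicals tested in duplicate at eight half-log concentrations up to 100 uM for 48 h on HepaRG cells (0.5% DMSO).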

[9] = read-out: ABC Transporter (ABCB11), ABCB11 (gene 8647); test: LTEA_HepaRG_ABCB11: Life Technologies and Expression Analysis (LTEA) Assay for ABC Transporter (ABCB11) using HepaRG (AID 2283463); conditions: mRNA level, 48 h; actives raise or lower the signal
Outline: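 ABCB11 transcript levels quantified by TaqMan qRT-PCR against three housekeeping genes after 48 h chemical exposure of HepaRG cultures. Concentrations up to 100 uM in half-log steps, 0.5% DMSO vehicle; both induction and suppression scored.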

[10] = read-out: ABC Transporter (ABCC2), ABCC2 (gene 1244); test: LTEA_HepaRG_ABCC2: Life Technologies and Expression Analysis (LTEA) Assay for ABC Transporter (ABCC2) using HepaRG (AID 2283464); conditions: mRNA level, 48 h; actives raise or lower the signal
Outline: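 Endpoint is ABCC2 transcript level from qRT-PCR, normalized to three housekeeping genes and fitted bidirectionally relative to DMSO. Human HepaRG cells received test chemical for 48 h at up to 100 uM (8 points, half-log steps, 0.5% DMSO), duplicate wells.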

[11] = read-out: Broad substrate specificity ATP-binding cassette transporter ABCG2 (Homo sapiens) (UniProt Q9UNQ0); test: LTEA_HepaRG_ABCG2: Life Technologies and Expression Analysis (LTEA) Assay for ABC Transporter (ABCG2) using HepaRG (AID 2283465); conditions: mRNA level, 48 h; actives raise or lower the signal
Outline: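 ABCG2 transcript was quantified by TaqMan qRT-PCR against three housekeeping genes in HepaRG cells. Cells were treated in duplicate for 48 h across an 8-point half-log series up to 100 uM, with 0.5% DMSO vehicle. Gain or loss versus DMSO was fit.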

[12] = read-out: ATP-citrate lyase (ACLY), ACLY (gene 47); test: LTEA_HepaRG_ACLY: Life Technologies and Expression Analysis (LTEA) Assay for ATP-citrate lyase (ACLY) using HepaRG (AID 2283466); conditions: mRNA level, 48 h; actives raise or lower the signal
Outline: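 ACLY mRNA quantified by qRT-PCR on Fluidigm arrays against three housekeeping genes, after 48 h chemical treatment of HepaRG cells (top concentration 100 uM, half-log steps, 0.5% DMSO vehicle). Up- or down-regulation fitted relative to DMSO.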

[13] = read-out: Peroxisomal acyl-coenzyme A oxidase 1 (ACOX1) gene, ACOX1 (gene 51); test: LTEA_HepaRG_ACOX1: Life Technologies and Expression Analysis (LTEA) Assay for Peroxisomal acyl-coenzyme A oxidase 1 (ACOX1) gene using HepaRG (AID 2283467); conditions: mRNA level, 48 h; actives raise or lower the signal
Outline: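 ACOX1 transcript levels were quantified by TaqMan qRT-PCR against three housekeeping genes after 48 h chemical exposure of differentiated human HepaRG cells. Exposure used eight half-log steps topping at 100 uM, 0.5% DMSO vehicle, in duplicate. Bidirectional curve fits were made relative to DMSO.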

[14] = read-out: Bcl-2 (BAD) gene, BAD (gene 572); test: LTEA_HepaRG_BAD: Life Technologies and Expression Analysis (LTEA) Assay for Bcl-2 (BAD) gene using HepaRG (AID 2283469); conditions: mRNA level, 48 h; actives raise or lower the signal
Outline: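 Read-out: qRT-PCR of BAD mRNA, normalized to three housekeeping genes. Human HepaRG cultures got 48 h chemical exposure in 0.5% DMSO, duplicate eight-point half-log series topping at 100 uM. Gain or loss of signal fitted versus DMSO vehicle.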

[15] = read-out: adenosine kinase (ADK) gene, ADK (gene 132); test: LTEA_HepaRG_ADK: Life Technologies and Expression Analysis (LTEA) Assay for adenosine kinase (ADK) gene using HepaRG (AID 2283471); conditions: mRNA level, 48 h; actives raise or lower the signal
Outline: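 HepaRG (human liver), 48 h chemical exposure, 8-pt half-log series, top 100 uM, 0.5% DMSO vehicle. Readout: ADK mRNA by qRT-PCR vs housekeeping genes; bidirectional curve fit relative to DMSO baseline.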

[16] = read-out: Alpha-fetoprotein (AFP) gene, AFP (gene 174); test: LTEA_HepaRG_AFP: Life Technologies and Expression Analysis (LTEA) Assay for Alpha-fetoprotein (AFP) gene using HepaRG (AID 2283472); conditions: mRNA level, 48 h; actives raise or lower the signal
Outline: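 Chemicals were tested on differentiated HepaRG cells for 48 hours at eight concentrations up to 100 uM, with 0.5% DMSO as vehicle. AFP expression was then quantified by qRT-PCR and analyzed for gain or loss relative to DMSO.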

BCL2L11 (gene 10018) = test: LTEA_HepaRG_BCL2L11: Life Technologies and Expression Analysis (LTEA) Assay for Bcl-2 (BCL2L11) gene using HepaRG (AID 2283473); conditions: mRNA level, 48 h; actives raise or lower the signal
Outline: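 BCL2L11 transcript levels are measured by Fluidigm qRT-PCR, normalized to three housekeeping genes. HepaRG cultures were plated 48 h, then treated 48 h with test chemical (top 100 uM, half-log, 0.5% DMSO vehicle); curves were fitted bidirectionally against DMSO.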

[17] = read-out: Alkaline Phosphatase, Placental (ALPP) gene, ALPP (gene 250); test: LTEA_HepaRG_ALPP: Life Technologies and Expression Analysis (LTEA) Assay for Alkaline Phosphatase, Placental (ALPP) gene using HepaRG (AID 2283468); conditions: mRNA level, 48 h; actives raise or lower the signal;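 on AC50: differentiated human HepaRG liver cells in serum-free induction medium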
Outline: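 ALPP transcript level, measured by qRT-PCR and normalized to three housekeeping genes (ACTB, GAPDH, POLR2A), after 48 h dosing of differentiated HepaRG in serum-free induction medium. Top concentration 100 uM with half-log dilutions (8 points, 0.5% DMSO, duplicates); bidirectional fitting relative to DMSO.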

[18] = read-out: Cytochrome P450 (CYP1A1), CYP1A1 (gene 1543); test: LTEA_HepaRG_CYP1A1: Life Technologies and Expression Analysis (LTEA) Assay for Cytochrome P450 (CYP1A1) using HepaRG (AID 2283454); conditions: mRNA level, 48 h; actives raise or lower the signal
Outline: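 CYP1A1 transcript levels measured by Fluidigm qRT-PCR against three housekeeping genes, 48 h after chemical dosing of human HepaRG cells (highest concentration 100 uM, half-log steps, 0.5% DMSO vehicle). Gain or loss of signal fitted relative to DMSO.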

[19] = read-out: Bcl-2 (BAX) gene, BAX (gene 581); test: LTEA_HepaRG_BAX: Life Technologies and Expression Analysis (LTEA) Assay for Bcl-2 (BAX) gene using HepaRG (AID 2283470); conditions: mRNA level, 48 h; actives raise or lower the signal
Outline: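 Cells were thawed, plated for 48 h, moved to serum-free induction medium and dosed for 48 h (highest concentration 100 uM, half-log steps, 0.5% DMSO). Total RNA was then analysed for BAX expression by qRT-PCR.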

Measured: AC50

Chain of Broad substrate specificity ATP-binding cassette transporter ABCG2 (Homo sapiens) (Q9UNQ0 whole entry, looked up): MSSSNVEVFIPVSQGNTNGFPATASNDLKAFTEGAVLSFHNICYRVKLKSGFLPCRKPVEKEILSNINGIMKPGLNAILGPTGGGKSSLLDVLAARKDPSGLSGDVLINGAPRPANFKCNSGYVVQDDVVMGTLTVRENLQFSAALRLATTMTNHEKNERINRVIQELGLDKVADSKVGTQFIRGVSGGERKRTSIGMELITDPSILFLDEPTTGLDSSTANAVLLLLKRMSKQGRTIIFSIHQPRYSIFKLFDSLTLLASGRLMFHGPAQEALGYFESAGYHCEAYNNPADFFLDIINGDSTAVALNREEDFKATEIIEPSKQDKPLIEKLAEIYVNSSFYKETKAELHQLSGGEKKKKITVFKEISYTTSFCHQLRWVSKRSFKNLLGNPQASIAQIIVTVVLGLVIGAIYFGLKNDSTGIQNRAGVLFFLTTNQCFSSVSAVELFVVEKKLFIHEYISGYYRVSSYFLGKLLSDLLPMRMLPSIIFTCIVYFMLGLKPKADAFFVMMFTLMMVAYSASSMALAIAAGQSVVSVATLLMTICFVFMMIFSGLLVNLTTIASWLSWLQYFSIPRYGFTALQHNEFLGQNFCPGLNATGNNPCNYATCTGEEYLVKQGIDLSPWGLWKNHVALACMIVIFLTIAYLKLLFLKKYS

C[C@]12C=CC3=C4CCC(=O)C=C4CC[C@H]3[C@@H]1CC[C@@H]2O
active: [3] 83 µM | [9] 27.3 µM | [15] 68.2 µM | [16] 50 µM
not listed: [17] | [18] | [19]
inactive: all other assays above

O=P(OCCCl)(OCCCl)OCCCl
not listed: [3] | [18] | [19]
inactive: all other assays above

O=[N+]([O-])c1ccc(Oc2ccc(Cl)cc2Cl)cc1
active: [18] 22.8 µM | [9] 11.5 µM | [11] 14.5 µM | [16] 66.9 µM
not listed: [3] | [6] | [17]
inactive: all other assays above

Nc1ccc(Oc2ccc(N)cc2)cc1
active: [18] 37.5 µM
not listed: [3] | [10]
inactive: all other assays above

Cc1ccc([N+](=O)[O-])cc1
active: [18] 9.92 µM | [6] 2.47 µM | [10] 13 µM
not listed: [3] | [17]
inactive: all other assays above

CN(C)C(=O)Nc1ccc(Cl)cc1
not listed: [3] | [18]
inactive: all other assays above

CCN(CC)CCO
not listed: [3] | [18]
inactive: all other assays above

C=CCc1ccc2c(c1)OCO2
active: [18] 50 µM
not listed: [3] | [17]
inactive: all other assays above

CCOc1cccc(C2(N3CCN(c4ccccc4)CC3)CCC(C)CC2)c1 (centres undefined)
active: [18] 35.9 µM
not listed: [3] | [17]
inactive: all other assays above

Cc1cc(N=Nc2ccccc2C)ccc1N
inactive: [3] | [11] | [14]
active: [1] 2.75 µM | [2] 12.5 µM | [4] 3.52 µM | [5] 5.56 µM | [6] 5.45 µM | [7] 7.67 µM | [8] 13 µM | [9] 4.58 µM | [10] 3.17 µM | [12] 0.387 µM | [13] 2.57 µM | [17] 12.6 µM | [19] 1.99 µM | [15] 4.93 µM | [16] 4.69 µM | BCL2L11 (gene 10018) 3.13 µM

Cn1cc(-c2ccccc2)c(=O)c(-c2cccc(C(F)(F)F)c2)c1
active: [18] 32.6 µM | [1] 9.92 µM | [6] 7.25 µM | [10] 5.1 µM | [11] 10.6 µM
not listed: [3] | [17]
inactive: all other assays above

O=Cc1ccco1
active: [18] 50 µM
not listed: [3] | [17]
inactive: all other assays above

OCCCBr
not listed: [3] | [17] | [19]
inactive: all other assays above

Cc1ccc(N)c(N)c1
not listed: [3] | [8] | [18]
inactive: all other assays above

CN(C)c1ccc(C(=O)c2ccc(N(C)C)cc2)cc1
active: [16] 50 µM
not listed: [3] | [17] | [18] | [19]
inactive: all other assays above
